Calls of active or inactive are those of the source. Rule for the calls: active = hit-call score of the fitted dose curve at least 0.9, where 1 is the maximum; inactive = score below 0.9.
Columns and labels:
Settings in all cases: mRNA level, 48 h; actives raise or lower the signal
[1] = read-out: Protein phosphatase 2A (PPP2R4), PTPA (gene 5524); assay: LTEA_HepaRG_PPP2R4: Life Technologies and Expression Analysis (LTEA) Assay for Protein phosphatase 2A (PPP2R4) using HepaRG (AID 2283522)
Procedure, shortened: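 Using HepaRG cultures maintained in 0.5% DMSO, chemicals are tested 48 h at up to 100 uM in duplicate. Induction or suppression of PPP2R4 mRNA, measured by qRT-PCR, is fitted bidirectionally against the vehicle baseline.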

[2] = read-out: Phosphatase and tensin (PTEN), PTEN (gene 5728); assay: LTEA_HepaRG_PTEN: Life Technologies and Expression Analysis (LTEA) Assay for Phosphatase and tensin (PTEN) using HepaRG (AID 2283523)
Procedure, shortened: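 Read-out: TaqMan qRT-PCR of PTEN transcript, normalized to three housekeeping genes, fitted in both directions against 0.5% DMSO. Differentiated human HepaRG cultures received chemicals for 48 h, eight-point half-log series topping at 100 uM.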

[3] = read-out: solute carrier (SLC22A1), SLC22A1 (gene 6580); assay: LTEA_HepaRG_SLC22A1: Life Technologies and Expression Analysis (LTEA) Assay for solute carrier (SLC22A1) using HepaRG (AID 2283524)
Procedure, shortened: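 Transcript level of SLC22A1 quantified by qRT-PCR (normalized to three housekeeping genes) after 48 h chemical exposure of HepaRG cells, eight concentrations up to 100 µM, half-log steps, 0.5% DMSO vehicle. Gain or loss relative to DMSO fitted bidirectionally.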

[4] = read-out: Pyruvate Dehydrogenase Kinase 4 (PDK4), PDK4 (gene 5166); assay: LTEA_HepaRG_PDK4: Life Technologies and Expression Analysis (LTEA) Assay for Pyruvate Dehydrogenase Kinase 4 (PDK4) using HepaRG (AID 2283525)
Procedure, shortened: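 Readout is qRT-PCR of PDK4 transcript, normalized to three housekeeping genes, with bidirectional fitting against 0.5% DMSO vehicle. Differentiated HepaRG cells were treated 48 h in serum-free induction medium, duplicate wells, eight-point half-log series topping at 100 uM.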

[5] = read-out: NAD(P)H dehydrogenase [quinone] 1 (NQO1), NQO1 (gene 1728); assay: LTEA_HepaRG_NQO1: Life Technologies and Expression Analysis (LTEA) Assay for NAD(P)H dehydrogenase [quinone] 1 (NQO1) using HepaRG (AID 2283526)
Procedure, shortened: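 In this assay, gene expression is read by qRT-PCR after 48 h exposure of HepaRG cells to eight concentrations (max 100 uM, half-log) in 0.5% DMSO. Each chemical runs in duplicate, and activity is scored relative to vehicle.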

[6] = read-out: Nuclear factor erythroid 2-related factor 2 (Homo sapiens) (UniProt Q16236); assay: LTEA_HepaRG_NFE2L2: Life Technologies and Expression Analysis (LTEA) Assay for Nuclear factor erythroid 2-related factor 2 (NFE2L2) Transcription Factor using HepaRG (AID 2283527);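 note: TaqMan qRT-PCR transcript level normalised to ACTB GAPDH and POLR2A housekeeping genes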
Procedure, shortened: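 NFE2L2 transcript level was read by qRT-PCR (housekeeping ACTB/GAPDH/POLR2A normalisation) after 48 h chemical treatment of HepaRG in serum-free induction medium. Duplicate 8-point half-log curves, top 100 uM, 0.5% DMSO vehicle; up- or down-regulation fitted against vehicle.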

[7] = read-out: succinate dehydrogenase complex iron sulfur subunit B (SDHB), SDHB (gene 6390); assay: LTEA_HepaRG_SDHB: Life Technologies and Expression Analysis (LTEA) Assay for succinate dehydrogenase complex iron sulfur subunit B (SDHB) using HepaRG (AID 2283528)
Procedure, shortened: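 HepaRG cells (~100,000/well, plated 48 h) exposed in duplicate for 48 h in serum-free induction medium to 8-point half-log series from 100 uM in 0.5% DMSO; mRNA by qRT-PCR normalised to ACTB, GAPDH, POLR2A; bidirectional fit versus DMSO.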

[8] = read-out: Signal transducer and activator of transcription 3 (Homo sapiens) (UniProt P40763); assay: LTEA_HepaRG_STAT3: Life Technologies and Expression Analysis (LTEA) Assay for Signal transducer and activator of transcription (STAT3) using HepaRG (AID 2283529)
Procedure, shortened: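 STAT3 transcript quantified by qRT-PCR against three housekeeping genes (ACTB, GAPDH, POLR2A), fitted both directions relative to DMSO. HepaRG cultures exposed 48 h to eight half-log concentrations, top 100 uM, 0.5% DMSO, serum-free induction medium.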

[9] = read-out: solute carrier (SLCO1B1), SLCO1B1 (gene 10599); assay: LTEA_HepaRG_SLCO1B1: Life Technologies and Expression Analysis (LTEA) Assay for solute carrier (SLCO1B1) using HepaRG (AID 2283530)
Procedure, shortened: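 SLCO1B1 transcript levels were quantified by TaqMan qRT-PCR using three housekeeping genes for normalization. This followed 48 h chemical exposure (100 uM top, half-log, 8 points, 0.5% DMSO) of HepaRG liver cells, with gain or loss fitted relative to DMSO.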

[10] = read-out: sulfotransferase 2A1 (SULT2A1), SULT2A1 (gene 6822); assay: LTEA_HepaRG_SULT2A1: Life Technologies and Expression Analysis (LTEA) Assay for sulfotransferase 2A1 (SULT2A1) using HepaRG (AID 2283531)
Procedure, shortened: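 Expression change of SULT2A1, by qRT-PCR with three housekeeping-gene normalization, was scored bidirectionally versus DMSO. Cells: differentiated HepaRG, dosed in duplicate for 48 h across 8 points, highest 100 µM, half-log dilution, 0.5% DMSO.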

[11] = read-out: Transforming Growth Factor (TGFA), TGFA (gene 7039); assay: LTEA_HepaRG_TGFA: Life Technologies and Expression Analysis (LTEA) Assay for Transforming Growth Factor (TGFA) using HepaRG (AID 2283532)
Procedure, shortened: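 TGFA transcript quantified by qRT-PCR (Fluidigm arrays) against three housekeeping genes, after 48 hours chemical treatment of HepaRG cells. Top concentration 100 uM with half-log dilutions, 8 points, duplicates, 0.5% DMSO.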

[12] = read-out: Transforming Growth Factor (TGFB1), TGFB1 (gene 7040); assay: LTEA_HepaRG_TGFB1: Life Technologies and Expression Analysis (LTEA) Assay for Transforming Growth Factor (TGFB1) Transporter using HepaRG (AID 2283533)
Procedure, shortened: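 TGFB1 transcript measured by qRT-PCR with normalisation to three housekeeping genes (ACTB, GAPDH, POLR2A); human HepaRG line treated in duplicate for 48 hr with an 8-point series topping at 100 uM, 0.5% DMSO vehicle, bidirectionally fitted.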

TIMP1, TIMP1 (gene 7076) = assay: LTEA_HepaRG_TIMP1: Life Technologies and Expression Analysis (LTEA) Assay for TIMP1 using HepaRG (AID 2283534)
Procedure, shortened: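 Bidirectional change in TIMP1 transcript versus 0.5% DMSO, measured by TaqMan qRT-PCR with three housekeeping genes for normalization. HepaRG human liver cells dosed 48 h in duplicate, top concentration 100 uM with half-log dilutions.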

[13] = read-out: Tumor necrosis factor receptor 1 (TNFRSF1A), TNFRSF1A (gene 7132); assay: LTEA_HepaRG_TNFRSF1A: Life Technologies and Expression Analysis (LTEA) Assay for Tumor necrosis factor receptor 1 (TNFRSF1A) using HepaRG (AID 2283535)
Procedure, shortened: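 mRNA measured by qRT-PCR (TaqMan, Fluidigm arrays) against ACTB/GAPDH/POLR2A housekeepers after 48 h chemical exposure of HepaRG cells. Top concentration 100 uM, half-log 8-point series, duplicates; vehicle 0.5% DMSO, both fit directions.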

[14] = read-out: Thyroid Hormone Responsive (THRSP), THRSP (gene 7069); assay: LTEA_HepaRG_THRSP: Life Technologies and Expression Analysis (LTEA) Assay for Thyroid Hormone Responsive (THRSP) using HepaRG (AID 2283536)
Procedure, shortened: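 THRSP transcript quantified by Fluidigm qRT-PCR against three housekeeping genes after 48 h chemical exposure of HepaRG cells in serum-free induction medium; eight-point half-log series, top 100 uM, 0.5% DMSO vehicle, duplicate wells.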

[15] = read-out: Cellular tumor antigen p53 (Homo sapiens) (UniProt P04637); assay: LTEA_HepaRG_TP53: Life Technologies and Expression Analysis (LTEA) Assay for Tumor Protein P53 (TP53) using HepaRG (AID 2283537)
Procedure, shortened: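 Differentiated HepaRG cells in serum-free induction medium exposed 48 h in duplicate to 8 half-log concentrations, top 100 uM, 0.5% DMSO. TP53 mRNA by TaqMan qRT-PCR (Fluidigm), normalized to ACTB, GAPDH, POLR2A; fitted bidirectionally versus DMSO.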

[16] = read-out: UDP glucuronosyltransferase (UGT1A1), UGT1A1 (gene 54658); assay: LTEA_HepaRG_UGT1A1: Life Technologies and Expression Analysis (LTEA) Assay for UDP glucuronosyltransferase (UGT1A1) using HepaRG (AID 2283538)
Procedure, shortened: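 mRNA induction or loss of UGT1A1, by TaqMan qRT-PCR, in duplicate HepaRG wells after 48 h exposure to half-log dilutions topping at 100 uM; DMSO (0.5%) served as baseline.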

[17] = read-out: UDP glucuronosyltransferase (UGT1A6), UGT1A6 (gene 54578); assay: LTEA_HepaRG_UGT1A6: Life Technologies and Expression Analysis (LTEA) Assay for UDP glucuronosyltransferase (UGT1A6) using HepaRG (AID 2283539)
Procedure, shortened: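 Expression was quantified by TaqMan qRT-PCR on Fluidigm arrays with ACTB/GAPDH/POLR2A normalization and bidirectional fitting against 0.5% DMSO. HepaRG cells (~100,000/well) were treated in duplicate for 48 h at eight half-log concentrations up to 100 uM in serum-free induction medium.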

[18] = read-out: X-box binding protein 1 (XBP1), XBP1 (gene 7494); assay: LTEA_HepaRG_XBP1: Life Technologies and Expression Analysis (LTEA) Assay for X-box binding protein 1 (XBP1) using HepaRG (AID 2283540)
Procedure, shortened: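 XBP1 transcript by qRT-PCR (housekeeping-normalized: ACTB, GAPDH, POLR2A) after 48 h chemical treatment of HepaRG cells, 8-point half-log series topping at 100 uM, vehicle 0.5% DMSO. Gain and loss of signal fitted relative to DMSO.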

[19] = read-out: Nuclear factor NF-kappa-B p105 subunit (Homo sapiens) (UniProt P19838); assay: LTEA_HepaRG_NFKB1: Life Technologies and Expression Analysis (LTEA) Assay for Nuclear Factor Kappa B Subunit 1 (NFKB1) using HepaRG (AID 2283521)
Procedure, shortened: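 Differentiated human HepaRG cells in serum-free induction medium with 0.5% DMSO were exposed for 48 h to eight half-log concentrations, top 100 uM, in duplicate. NFKB1 mRNA measured by Fluidigm TaqMan qRT-PCR, normalised to ACTB, GAPDH and POLR2A; bidirectional fit versus DMSO.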

Measured: outcome

Chain of Nuclear factor erythroid 2-related factor 2 (Homo sapiens) (Q16236 whole entry, looked up): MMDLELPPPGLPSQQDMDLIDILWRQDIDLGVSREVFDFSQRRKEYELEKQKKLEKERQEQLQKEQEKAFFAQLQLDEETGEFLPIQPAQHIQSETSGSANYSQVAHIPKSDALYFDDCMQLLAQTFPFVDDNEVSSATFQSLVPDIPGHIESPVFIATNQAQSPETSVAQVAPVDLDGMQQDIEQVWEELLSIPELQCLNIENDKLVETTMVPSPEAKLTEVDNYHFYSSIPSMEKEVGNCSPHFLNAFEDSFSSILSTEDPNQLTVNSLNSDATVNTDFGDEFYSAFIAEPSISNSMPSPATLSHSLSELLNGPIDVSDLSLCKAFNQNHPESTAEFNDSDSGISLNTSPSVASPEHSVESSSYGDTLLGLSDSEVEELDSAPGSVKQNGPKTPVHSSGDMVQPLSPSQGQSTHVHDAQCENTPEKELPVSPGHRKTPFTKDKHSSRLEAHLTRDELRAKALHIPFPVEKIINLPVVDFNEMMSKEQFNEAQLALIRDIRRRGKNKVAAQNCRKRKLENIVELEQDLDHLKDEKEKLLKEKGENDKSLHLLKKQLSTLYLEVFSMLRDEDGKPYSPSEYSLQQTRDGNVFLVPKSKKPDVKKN
Chain of Signal transducer and activator of transcription 3 (Homo sapiens) (P40763 whole entry, looked up): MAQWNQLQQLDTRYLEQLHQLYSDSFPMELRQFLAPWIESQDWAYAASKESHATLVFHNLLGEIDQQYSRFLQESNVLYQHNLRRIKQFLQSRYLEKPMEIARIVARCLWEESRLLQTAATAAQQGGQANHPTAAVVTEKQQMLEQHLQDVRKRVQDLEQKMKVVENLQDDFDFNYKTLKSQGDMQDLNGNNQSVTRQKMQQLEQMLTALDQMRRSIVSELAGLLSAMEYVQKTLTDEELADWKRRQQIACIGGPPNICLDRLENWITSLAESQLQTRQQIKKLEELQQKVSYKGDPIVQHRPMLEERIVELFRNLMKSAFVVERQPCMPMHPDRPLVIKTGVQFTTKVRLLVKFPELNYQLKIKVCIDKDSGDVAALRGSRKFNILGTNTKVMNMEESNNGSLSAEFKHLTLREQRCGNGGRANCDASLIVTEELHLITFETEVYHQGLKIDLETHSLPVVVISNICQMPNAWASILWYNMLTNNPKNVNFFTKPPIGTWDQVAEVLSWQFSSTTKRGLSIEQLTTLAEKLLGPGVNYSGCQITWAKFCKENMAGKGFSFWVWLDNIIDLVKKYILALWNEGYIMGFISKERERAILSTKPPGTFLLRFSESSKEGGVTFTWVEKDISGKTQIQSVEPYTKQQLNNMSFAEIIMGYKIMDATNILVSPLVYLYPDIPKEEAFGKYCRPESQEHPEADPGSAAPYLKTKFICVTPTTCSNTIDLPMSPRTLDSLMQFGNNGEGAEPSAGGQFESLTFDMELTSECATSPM
Chain of Cellular tumor antigen p53 (Homo sapiens) (P04637 whole entry, looked up): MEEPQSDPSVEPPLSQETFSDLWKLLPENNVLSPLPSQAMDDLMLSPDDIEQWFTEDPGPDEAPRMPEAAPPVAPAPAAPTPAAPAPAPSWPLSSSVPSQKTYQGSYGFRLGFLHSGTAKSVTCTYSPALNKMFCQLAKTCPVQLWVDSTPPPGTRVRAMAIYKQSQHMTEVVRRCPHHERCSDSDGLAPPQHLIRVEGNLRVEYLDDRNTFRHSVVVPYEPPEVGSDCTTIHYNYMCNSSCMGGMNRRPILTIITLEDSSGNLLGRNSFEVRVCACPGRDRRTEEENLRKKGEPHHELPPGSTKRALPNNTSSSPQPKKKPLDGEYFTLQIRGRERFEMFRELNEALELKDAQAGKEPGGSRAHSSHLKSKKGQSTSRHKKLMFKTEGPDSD
Chain of Nuclear factor NF-kappa-B p105 subunit (Homo sapiens) (P19838 whole entry, looked up): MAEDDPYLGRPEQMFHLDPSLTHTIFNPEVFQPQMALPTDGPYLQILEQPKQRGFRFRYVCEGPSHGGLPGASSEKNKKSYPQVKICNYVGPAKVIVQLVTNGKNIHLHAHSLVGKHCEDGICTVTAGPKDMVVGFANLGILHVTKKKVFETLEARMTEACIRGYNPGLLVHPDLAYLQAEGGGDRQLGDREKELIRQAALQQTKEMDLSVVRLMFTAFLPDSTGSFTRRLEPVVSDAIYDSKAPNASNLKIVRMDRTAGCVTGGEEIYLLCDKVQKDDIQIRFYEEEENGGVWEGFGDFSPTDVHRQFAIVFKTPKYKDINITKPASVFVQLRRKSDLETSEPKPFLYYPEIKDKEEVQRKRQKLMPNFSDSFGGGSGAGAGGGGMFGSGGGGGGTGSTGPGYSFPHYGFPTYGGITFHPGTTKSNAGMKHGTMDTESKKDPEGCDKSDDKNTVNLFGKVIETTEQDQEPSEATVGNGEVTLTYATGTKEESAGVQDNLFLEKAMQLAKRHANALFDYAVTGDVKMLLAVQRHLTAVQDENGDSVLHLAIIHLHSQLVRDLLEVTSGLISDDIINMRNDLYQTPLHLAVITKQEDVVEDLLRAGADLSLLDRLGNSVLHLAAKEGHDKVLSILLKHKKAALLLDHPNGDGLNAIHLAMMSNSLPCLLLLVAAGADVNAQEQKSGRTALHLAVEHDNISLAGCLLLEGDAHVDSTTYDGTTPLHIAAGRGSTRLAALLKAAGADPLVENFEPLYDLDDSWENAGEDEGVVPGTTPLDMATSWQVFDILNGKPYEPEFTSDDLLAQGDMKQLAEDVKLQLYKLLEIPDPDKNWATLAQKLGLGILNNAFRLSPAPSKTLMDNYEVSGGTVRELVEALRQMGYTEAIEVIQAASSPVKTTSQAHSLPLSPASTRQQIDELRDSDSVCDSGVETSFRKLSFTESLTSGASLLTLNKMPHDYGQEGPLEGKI

CCCc1ccccc1
inactive: [1] | [2] | [3] | [4] | [5] | [6] | [7] | [8] | [9] | [10] | [11] | [12] | TIMP1, TIMP1 (gene 7076) | [13] | [14] | [15] | [16] | [17] | [18]

CCCCCCCCN(C)C
inactive: [1] | [2] | [3] | [4] | [5] | [6] | [7] | [8] | [9] | [10] | [11] | [12] | TIMP1, TIMP1 (gene 7076) | [13] | [15] | [16] | [17] | [18]

CC(C)CC(C)O (centres undefined)
inactive: [19] | [1] | [2] | [3] | [4] | [5] | [6] | [7] | [8] | [9] | [10] | [12] | TIMP1, TIMP1 (gene 7076) | [13] | [16] | [17] | [18]

Source: PubChem BioAssay (EPA / NIEHS)
